The subject of one assay is IL-6-GFP PC-9GR. Kind of assay: cell viability (CCK-8 OD) relative to DMSO control (fraction of control); higher = more viable cells. Conditions: compound concentration: 10 uM; treatment time: 48 h. The gist of the method:
(§1)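 PC-9 and PC-9GR lung cancer cells expressing lentiviral IL-6-GFP were plated at 3000 cells/well in 96-well plates and treated for 48 h with each library compound at a final 10 μM. Viability was determined by CCK-8 absorbance as a ratio of each well's optical density to the vehicle control well.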

For a further assay, the system named is IL-6-GFP PC-9. The description is as above. Particulars: compound concentration: 10 uM; treatment time: 48 h. The gist of the method: as §1

Structures can show the parent of a compound that is named as a salt. ± gives the standard deviation of the averaged measurements.

As to `CN1CCC(=C2c3ccccc3CCc3sccc32)CC1.O=C(O)CC(O)C(=O)O` [Pizotifen Malate], the cell viability in the assay with IL-6-GFP PC-9GR amounted to 1.41 ± 0.064; with IL-6-GFP PC-9, 1.22 ± 0.16.

As for `CCCC(=O)OC1(C(=O)CO)CCC2C3CCC4=CC(=O)CCC4(C)C3C(O)CC21C` (stereo not drawn) [Hydrocortisone butyrate], the cell viability in the assay on IL-6-GFP PC-9GR was determined as 0.857 ± 0.11; in the assay with IL-6-GFP PC-9, 1.08 ± 0.073.

In the case of `CC(C(=O)O)c1ccc(CC2CCCC2=O)cc1` (stereo not drawn) [Loxoprofen], the cell viability with IL-6-GFP PC-9GR is 1.04 ± 0.028; in the assay with IL-6-GFP PC-9, 1.29 ± 0.05.

For the compound `O=c1[nH]c(=O)n(C2CCCO2)cc1F` (stereo not drawn), the cell viability stood at 1.11 ± 0.023 with IL-6-GFP PC-9GR and 1.01 ± 0.013 with IL-6-GFP PC-9.

Turning to `O=C(O)C1CSCN1` (stereo not drawn) [Timonacic], the values for the cell viability in the assay on IL-6-GFP PC-9GR and in the assay on IL-6-GFP PC-9 were 1.19 ± 0.24 and 1.01 ± 0.15, respectively.

For the compound `Cn1c(=O)cc(N2CCCC(N)C2)n(Cc2cc(F)ccc2C#N)c1=O` (stereo not drawn) [Trelagliptin], the cell viability in the assay on IL-6-GFP PC-9GR came out at 1.09 ± 0.15; in the assay with IL-6-GFP PC-9, 1.33 ± 0.49.

As to `CCOC(=O)OC1(C(=O)OCCl)CCC2C3CCC4=CC(=O)C=CC4(C)C3C(O)CC21C` (stereo not drawn) [Loteprednol etabonate], the cell viability with IL-6-GFP PC-9GR came to 1.21 ± 0.051; with IL-6-GFP PC-9, 0.944 ± 0.063.

`Cc1nc(Nc2ncc(C(=O)Nc3c(C)cccc3Cl)s2)cc(N2CCN(CCO)CC2)n1.Cl` [Dasatinib hydrochloride]: the cell viability with IL-6-GFP PC-9GR was determined as 0.517 ± 0.025; with IL-6-GFP PC-9, 0.438 ± 0.063.

In the case of `CC(=O)OC(C)C(C)C(=O)OCC12C3CC4(C)C(=CCC5C6(C)CCC(OC7OC(C(=O)[O][Na])C(OC8OC(CO)C(O)C(O)C8O)C(O)C7OC7OCC(O)C(O)C7O)C(C)(CO)C6CCC54C)C1CC(C)(C)C(O3)C2O` (stereo not drawn) [Sodium Aescinate], the cell viability with IL-6-GFP PC-9GR is 0.632 ± 0.25; in the assay with IL-6-GFP PC-9 it was 1 ± 0.18.

In the case of `O=c1[nH]c(=O)n(C2CC(O)C(CO)O2)cc1F` (stereo not drawn) [Floxuridine], the cell viability came to 0.681 ± 0.02 in the assay with IL-6-GFP PC-9GR and 0.808 ± 0.25 in the assay with IL-6-GFP PC-9.

Turning to `CC(C)CC(NC(=O)CNC(=O)c1cc(Cl)ccc1Cl)B1OC(=O)CC(CC(=O)O)(C(=O)O)O1` (stereo not drawn) [Ixazomib Citrate (MLN9708)], the cell viability in the assay with IL-6-GFP PC-9GR amounted to 0.316 ± 0.3; in the assay with IL-6-GFP PC-9 it was 0.339 ± 0.12.

As for `Cl.Cl.Cl.Cl.Cl.Cl.Cl.Cl.c1cc(CN2CCCNCCNCCCNCC2)ccc1CN1CCCNCCNCCCNCC1` [Plerixafor 8HCl (AMD3100 8HCl)], the results for the cell viability in the assay with IL-6-GFP PC-9GR and in the assay on IL-6-GFP PC-9 were 1.04 ± 0.12 and 1.13 ± 0.1, respectively.

In the case of `COc1ccc2cc(C(C)C(=O)[O-])ccc2c1.[Na+]` (stereo not drawn) [Naproxen Sodium], the cell viability came out at 1.36 ± 0.035 in the assay with IL-6-GFP PC-9GR and 1.16 ± 0.16 in the assay with IL-6-GFP PC-9.

Regarding `CCN(CC)CCNC(=O)c1c(C)[nH]c(/C=C2\C(=O)Nc3ccc(F)cc32)c1C.O=C(O)CC(O)C(=O)O` [Sunitinib Malate], the cell viability with IL-6-GFP PC-9GR was found to be 1.01 ± 0.063; in the assay on IL-6-GFP PC-9, 0.453 ± 0.52.

Turning to `CC12CCC3c4ccc(O)cc4CC(CCCCCCCCCS(=O)CCCC(F)(F)C(F)(F)F)C3C1CCC2O` (stereo not drawn) [Fulvestrant], the cell viability is 1.14 ± 0.072 in the assay with IL-6-GFP PC-9GR and 1.024 ± 0.0045 in the assay on IL-6-GFP PC-9.

Consider `CN1CCN(c2ccc(C(=O)Nc3n[nH]c4ccc(Cc5cc(F)cc(F)c5)cc34)c(NC3CCOCC3)c2)CC1` [Entrectinib (RXDX-101)], for which the cell viability in the assay on IL-6-GFP PC-9GR worked out at 0.164 ± 0.14; in the assay on IL-6-GFP PC-9, 0.515 ± 0.14.

For the compound `CC(C)C1C(=O)NC(CCCNC(=N)N)C(=O)NCC(=O)NC(CC(=O)O)C(=O)NC(Cc2ccccc2)C(=O)N1C.O=C(O)C(F)(F)F` (stereo not drawn), the cell viability in the assay on IL-6-GFP PC-9GR was determined as 1.13 ± 0.28; with IL-6-GFP PC-9, 1.26 ± 0.087.

On to `CC(C)c1c(C(=O)Nc2ccccc2)c(-c2ccccc2)c(-c2ccc(F)cc2)n1CCC(O)CC(O)CC(=O)O` (stereo not drawn) [atorvastatin], for which the cell viability in the assay with IL-6-GFP PC-9GR is 0.904 ± 0.21; with IL-6-GFP PC-9, 0.866 ± 0.015.

Regarding `NC(CC(=O)N1CCn2c(nnc2C(F)(F)F)C1)Cc1cc(F)c(F)cc1F.O.O=P(O)(O)O` (stereo not drawn) [Sitagliptin phosphate monohydrate], the cell viability in the assay with IL-6-GFP PC-9GR amounted to 0.836 ± 0.12; in the assay with IL-6-GFP PC-9, 0.812 ± 0.47.

Consider `CN1C(C(=O)Nc2ccccn2)=C(O)c2ccccc2S1(=O)=O` [Piroxicam], for which the values for the cell viability with IL-6-GFP PC-9GR and with IL-6-GFP PC-9 were 1.21 ± 0.047 and 1.09 ± 0.12, respectively.

Regarding `CNC(=O)c1ccc(N2C(=S)N(c3cnc(C#N)c(C(F)(F)F)c3)C(=O)C23CCC3)cc1F`, the cell viability came to 1.03 ± 0.13 in the assay on IL-6-GFP PC-9GR and 1.02 ± 0.11 with IL-6-GFP PC-9.

Consider `CC1CCN(C(=O)CC#N)CC1N(C)c1ncnc2[nH]ccc12.O=C(O)CC(O)(CC(=O)O)C(=O)O` (stereo not drawn), for which the cell viability in the assay with IL-6-GFP PC-9GR was found to be 1.2 ± 0.23; in the assay on IL-6-GFP PC-9, 1.26 ± 0.04.

As to `Cn1nnc2c(C(N)=O)ncn2c1=O` [Temozolomide], the cell viability in the assay on IL-6-GFP PC-9GR worked out at 1.18 ± 0.04; in the assay with IL-6-GFP PC-9 it was 0.6981 ± 0.0048.

Consider `C=C1CCC2C(C)(CO)C(O)CCC2(C)C1C/C=C1\C=COC1=O` (stereo not drawn) [Dehydroandrographolide], for which the cell viability was 1.17 ± 0.35 in the assay with IL-6-GFP PC-9GR and 1.24 ± 0.12 in the assay with IL-6-GFP PC-9.

Consider `CCS(=O)(=O)N1CC(CC#N)(n2cc(-c3ncnc4[nH]ccc34)cn2)C1.O=P(O)(O)O` [Baricitinib phosphate], for which the cell viability in the assay with IL-6-GFP PC-9GR came out at 0.391 ± 0.7; in the assay with IL-6-GFP PC-9 it was 1.0937 ± 7.8e-05.

On to `Cc1nnc(C(=O)NC(C)(C)c2nc(C(=O)NCc3ccc(F)cc3)c([O-])c(=O)n2C)o1.[K+]` [Raltegravir potassium], for which the cell viability with IL-6-GFP PC-9GR worked out at 1.37 ± 0.48; with IL-6-GFP PC-9, 1.12 ± 0.16.

For the compound `CS(=O)(=O)CCNCc1ccc(-c2ccc3ncnc(Nc4ccc(OCc5cccc(F)c5)c(Cl)c4)c3c2)o1.Cc1ccc(S(=O)(=O)O)cc1.Cc1ccc(S(=O)(=O)O)cc1`, the values for the cell viability in the assay on IL-6-GFP PC-9GR and with IL-6-GFP PC-9 were 1.18 ± 0.056 and 0.708 ± 0.033, respectively.

With `CNC(=O)c1cc(Oc2ccc(NC(=O)Nc3ccc(Cl)c(C(F)(F)F)c3)c(F)c2)ccn1` [Regorafenib (BAY 73-4506)], the cell viability was 0.833 ± 0.029 in the assay on IL-6-GFP PC-9GR and 0.476 ± 0.11 with IL-6-GFP PC-9.

On to `Cn1cc(C2=C(c3cccc(N)c3)C(=O)NC2=O)c2ccccc21`, for which the figures for the cell viability in the assay on IL-6-GFP PC-9GR and in the assay with IL-6-GFP PC-9 were 0.303 ± 0.31 and 0.677 ± 0.15, respectively.

The values are drawn from the supplement of paper PMC8866396.
